Measured values published in PubChem BioAssay (NCI).
Compounds without any hit were thinned out: in the full panel of roughly 83,000, 20% have a hit.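 For each line, cells grew in 96-well plates with the test compound present at a single concentration for 48 hours.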 Unmarked numbers belong to inactive results. The source made the active and inactive calls. The calls were made as follows: active = growth percent below 10; inactive = the rest.

Legend:
Assay in all cases: NCI-60 one-dose screen, 48 h (100 = growth as untreated, 0 = no growth, -100 = all killed)
Conditions in all cases: 10 µM unless noted
NCI-H23 lung = test system: NCI-H23 lung
NCI-H322M lung = test system: NCI-H322M lung
HOP-62 NSCLC = test system: HOP-62 NSCLC
NCI-H460 lung = test system: NCI-H460 lung
HOP-92 NSCLC = test system: HOP-92 NSCLC
NCI-H522 lung = test system: NCI-H522 lung
A549/ATCC NSCLC = test system: A549/ATCC NSCLC
786-0 renal = test system: 786-0 renal
COLO 205 colon = test system: COLO 205 colon
DU-145 prostate = test system: DU-145 prostate
K-562 leukemia = test system: K-562 leukemia
MALME-3M melanoma = test system: MALME-3M melanoma
MDA-MB-231 breast = test system: MDA-MB-231 breast
RXF 393 renal = test system: RXF 393 renal
SF-268 CNS = test system: SF-268 CNS
SF-295 CNS = test system: SF-295 CNS
SF-539 CNS = test system: SF-539 CNS
UACC-257 melanoma = test system: UACC-257 melanoma
M14 melanoma = test system: M14 melanoma

Compound	growth (NCI-H23 lung)	growth (NCI-H322M lung)	growth (HOP-62 NSCLC)	growth (NCI-H460 lung)	growth (HOP-92 NSCLC)	growth (NCI-H522 lung)	growth (A549/ATCC NSCLC)	growth (786-0 renal)	growth (COLO 205 colon)	growth (DU-145 prostate)	growth (K-562 leukemia)	growth (MALME-3M melanoma)	growth (MDA-MB-231 breast) [%]	growth (RXF 393 renal)	growth (SF-268 CNS) [%]	growth (SF-295 CNS)	growth (SF-539 CNS)	growth (UACC-257 melanoma)	growth (M14 melanoma)
O=C(Nc1cccnc1Nc1ccc(Cl)cc1)c1cn(Cc2cccc(Oc3ccccc3)c2)nn1	63%	68.7%	61.1%	35.2%	53%	44.6%	42.4%	52.2%	73.6%	59.7%	23.1%	58%	53.3	44.1%	45.2	29.2%	33.6%	62%	21.8%
Cc1cc(C(=O)CCCC(=O)c2cc(C)c(O)c(C)c2)cc(C)c1O	99.8%	114%	98.9%	112%	82.9%	91.1%	104%	93.9%	-53.1% (active)	109%	27.4%	92.3%	98.1	84.2%	99	99.9%	102%	105%	98.6%
Cc1cn(C)cn1	97.7%	116%	111%	106%	81.8%	89.3%	94.2%	97.9%	125%	107%	106%	96.1%	112	117%	106	105%	110%	90.2%	103%
O=C(Oc1ccc2c(c1)sc1nc(-c3ccccc3)[nH]c(=O)c12)C(F)(F)F	52.8%	56.3%	39.3%	–	54.1%	25.1%	28.3%	51%	88.3%	44.2%	15.3%	33.3%	61.4	43.8%	44	51.9%	27.9%	49.1%	4.5% (active)
CCOC(=O)NCCCC(=O)NCCc1ccccc1	98.9%	106%	108%	110%	111%	106%	107%	105%	114%	103%	106%	103%	108	101%	101	104%	106%	103%	102%
Brc1ccc(Nc2nc(Nc3cnc4ccccc4c3)c3[nH]cnc3n2)cc1	76%	105%	64.6%	65%	26%	54.2%	79.6%	49.4%	90.4%	81.3%	79.7%	105%	53.8	75.8%	76.6	84.7%	87.4%	90.3%	84.8%
CCC(C)(C)c1ccc(Nc2ccc(Nc3ccc(C(C)(C)CC)cc3)cc2)cc1	83.1%	105%	89.3%	99.1%	51.1%	79.9%	90.4%	84.4%	84.7%	93.8%	80.4%	97.4%	93.5	83.4%	98.6	102%	102%	80.3%	92.5%
COC1C(O)CC(OC2CC(OC3CC(O[C@@H]4C(=O)c5c(cc6cc(OC7CC(OC8CC(O)C(O)C(C)O8)C(O)C(C)O7)c(C)c(O)c6c5O)CC4[C@H](OC)[C@@H](O)C(C)=O)OC(C)C3O)OC(C)C2O)OC1C (some centres not stated)	-12.1% (active)	4.31% (active)	-3.94% (active)	7.99% (active)	5.01% (active)	-26.4% (active)	3.44% (active)	8.03% (active)	–	15.8%	9.22% (active)	-11.6% (active)	36.2	-57.5% (active)	21.5	8.38% (active)	-6.81% (active)	-14.7% (active)	-21.2% (active)
CC(C)NS(=O)(=O)/N=C1\NC(=O)NC1=C(Cl)Cl	101%	103%	101%	99.2%	122%	54.2%	94%	110%	113%	104%	91.3%	99.9%	116	112%	91.3	103%	96%	76.8%	97.2%
COc1ccc(N/N=C/c2cn(-c3ccc(C(=O)O)cc3)nc2-c2cc3ccccc3oc2=O)cc1	86.7%	85.2%	84%	47.4%	86.6%	52.3%	57.1%	59%	84.3%	84.2%	11.3%	109%	77.9	111%	68.5	22.5%	50%	88.9%	42.3%
CS(=O)(=O)c1ccc(-c2nc3ccccc3n2CC(=O)N/N=C/c2ccccc2)cc1	94.2%	95.5%	89%	107%	96.3%	79.1%	97.2%	97.1%	104%	111%	92.3%	82.4%	97.6	116%	97.5	94.2%	97.5%	98.8%	90.4%
CS(=O)(=O)Nc1cc(-c2ccc3ncnc(Nc4ccc5c(cnn5Cc5ccncc5)c4)c3c2)cnc1Cl	62.2%	76%	43.9%	–	-7.79% (active)	46.4%	86%	66.3%	89.2%	78.9%	53.5%	20.8%	43.4	21.1%	45	84.5%	50.3%	59.4%	56.2%
O=S(=O)(Nc1cc(Sc2nc3ccccc3s2)c(O)c2ccccc12)c1ccc2ccccc2c1	76.3%	94.9%	102%	–	109%	83%	99.9%	111%	101%	101%	-35.7% (active)	102%	71.1	104%	95.4	87.7%	106%	99.8%	109%
COc1ccc2c(c1)oc1c(C)c3c(c(C)c12)C(=O)N(CCOS(C)(=O)=O)C3=O	94.2%	96.7%	103%	94%	113%	87.7%	109%	95.2%	107%	106%	96%	90.1%	90.7	116%	92.3	103%	92.2%	125%	103%
N#Cc1nn(-c2cc(=O)[nH]c3ccc(Br)cc23)c(N)c1C#N	102%	93.3%	83.2%	105%	-90.8% (active)	78.4%	101%	97.4%	80%	117%	-12.4% (active)	89.4%	85.3	115%	108	101%	105%	93.4%	90.1%
CCN1C2CCC1/C(=C\c1ccccc1)C(=O)/C2=C/c1ccccc1	32.5%	51.6%	59.8%	51.5%	58.5%	41.3%	–	57.2%	43.5%	1.64% (active)	32.1%	63.7%	79.2	48.9%	42.8	48.4%	45.4%	52.2%	48.2%
Oc1c(I)cc(I)cc1CN(Cc1ccccn1)Cc1ccccn1	25.6%	18.4%	18.7%	4.01% (active)	24.4%	11.5%	7.57% (active)	18.2%	–	29%	14.2%	17.1%	33.4	46.7%	19.7	23.5%	4.05% (active)	1.45% (active)	-16.6% (active)
